The text below walks through data of PubChem BioAssay (NCI).

The nature of test [1]: NCI Yeast Anticancer Drug Screen. Data for the rad50 strain (AID 155).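 Also: 0% = growth of vehicle-only cultures of the same strain.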 The following applies: S. cerevisiae rad50 strain growth inhibition, stronger effect = higher value. In outline:
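Vehicle-treated cultures provide the reference for the growth inhibition reported for compound-exposed, repair-deficient yeast.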

Test [2] can be described thus: NCI Yeast Anticancer Drug Screen. Data for the mec2-1 strain (AID 157). As to conditions: S. cerevisiae mec2-1 strain, stronger effect = higher value. Put shortly: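 Test agents were screened against the mec2-1 yeast strain, with defined DNA repair or cell cycle alteration. Growth was scored as inhibition against vehicle-only controls.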
Test [3] is described as follows: NCI Yeast Anticancer Drug Screen. Data for the sgs1 mgt1 strain (AID 161).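 Also: 0% = growth of cultures given vehicle only.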 The following applies: S. cerevisiae sgs1 mgt1 strain, stronger effect = higher value. In outline: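 Inhibition of yeast growth, normalised to vehicle-treated controls, is reported for a strain bearing genetic alterations in DNA damage repair.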
The nature of test [4]: NCI Yeast Anticancer Drug Screen. Data for the cln2 rad14 strain (AID 165).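 Also: 0% = growth equal to vehicle treated cultures.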 As to conditions: S. cerevisiae cln2 rad14 strain, stronger effect = higher value. In outline:
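Growth of compound-exposed yeast (cln2 rad14 genotype) measured and expressed as inhibition relative to vehicle.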

The nature of test [5]: NCI Yeast Anticancer Drug Screen. Data for the bub3 strain (AID 167). The following applies: S. cerevisiae bub3 mutant strain, stronger effect = higher value. In outline: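 Mutant yeast screening strain plus compound; vehicle-treated cultures serve as the 0% inhibition reference.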
Test [6] in a line: NCI Yeast Anticancer Drug Screen. Data for the mlh1 rad18 strain (AID 175). As to conditions: S. cerevisiae mlh1 rad18 strain growth inhibition, stronger effect = higher value. Put shortly:
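In this whole-cell yeast screen, a strain with altered DNA damage repair is challenged with compound, and its growth is measured against matched vehicle-treated controls.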

The mark [7] stands for this setting: at 5.0 µM (retest, dose inferred, filed as 0.5).
Setting [8] is: at 50.0 µM (retest, dose inferred, filed as 5.0).

Several values for one entry are separate records, joined by “and”; a condition that tells them apart may be missing. Identical values can stand only once. The panel holds about 79,000 compounds, 15% with a hit somewhere; the sample as a whole holds those more often. A structure can be active in one record and inactive in another. Activity calls are given as the source filed them. Rule as the data show it: active = growth inhibition above about 70%; inactive = the rest.

In the case of `CN1C=c2c3c(ccc2=C2C=CC4C=C5OCOC5=CC4=C21)OCO3` (stereo unspecified), the growth inhibition was 48% (inactive) and 33% (inactive) in test [1] (setting [7]); 97% (active) and 98% (active) in test [1] (setting [8]); 92% (active) and 91.6% (active) in test [1] (at 50.0 µM); 32% (inactive) and 11% (inactive) in test [2] (setting [7]); 98% (active) and 99% (active) in test [2] (setting [8]); 93.3% (active) and 93% (active) in test [2] (at 50.0 µM). Further, the growth inhibition in test [3] (setting [7]) was 56% (inactive) and 13% (inactive); in test [3] (setting [8]), 98% (active) and 99% (active); in test [3] (at 50.0 µM) it was 93% (active) and 92.8% (active); in test [4] (setting [7]), 37% (inactive) and 11% (inactive); in test [4] (setting [8]) it was 98% (active) and 99% (active); in test [4] (at 50.0 µM) it was 92% (active). Further, the growth inhibition in test [5] (setting [7]) is 74% (active) and 17% (inactive); in test [5] (setting [8]), 98% (active) and 99% (active); in test [5] (at 50.0 µM), 92.5% (active) and 91.8% (active); in test [6] (setting [7]) it was 63% (inactive) and 30% (inactive); in test [6] (setting [8]), 97% (active); in test [6] (at 50.0 µM), 92.5% (active) and 91.7% (active).

Take `CCCCCCCCCCCCOS(=O)(=O)O`: the growth inhibition in test [1] (setting [7]) was -6% (inactive); in test [1] (setting [8]) it was 29% (inactive); in test [1] (at 50.0 µM) it was -13.1% (inactive) and 99% (active) and 25.1% (inactive); in test [2] (setting [7]), -12% (inactive); in test [2] (setting [8]), 2% (inactive); in test [2] (at 50.0 µM), -36.6% (inactive) and 98.2% (active) and 32.4% (inactive). The growth inhibition in test [3] (setting [7]) is -5% (inactive); in test [3] (setting [8]) it was 28% (inactive); in test [3] (at 50.0 µM), 6.3% (inactive) and 97% (active) and 36.8% (inactive); in test [4] (setting [7]) it was 0% (inactive); in test [4] (setting [8]), 36% (inactive); in test [4] (at 50.0 µM), 1% (inactive) and 98.4% (active) and 7.2% (inactive). The growth inhibition in test [5] (setting [7]) was -17% (inactive); in test [5] (setting [8]), -20% (inactive); in test [5] (at 50.0 µM), -29.6% (inactive) and 97% (active) and 23.4% (inactive); in test [6] (setting [7]), -17% (inactive); in test [6] (setting [8]) it was 29% (inactive); in test [6] (at 50.0 µM) it was -2.05% (inactive) and 98.2% (active) and 55.9% (inactive).

For `OC(CN1CCCC2CCCCC21)c1cc2ccccc2c2ccccc12` (stereo unspecified), the growth inhibition in test [1] (setting [7]) is 0% (inactive) and -2% (inactive); in test [1] (setting [8]), 97% (active) and 99% (active); in test [1] (at 50.0 µM), 98.7% (active) and 98.5% (active); in test [2] (setting [7]) it was 20% (inactive) and -4% (inactive); in test [2] (setting [8]), 80% (active) and 99% (active); in test [2] (at 50.0 µM) it was 98.4% (active). In addition, the growth inhibition in test [3] (setting [7]) is -21% (inactive) and -6% (inactive); in test [3] (setting [8]), 98% (active) and 99% (active); in test [3] (at 50.0 µM), 98.9% (active) and 98% (active); in test [4] (setting [7]), -2% (inactive); in test [4] (setting [8]) it was 94% (active) and 99% (active); in test [4] (at 50.0 µM) it was 99% (active) and 98.2% (active). For the same compound, the growth inhibition in test [5] (setting [7]) is 0% (inactive) and -3% (inactive); in test [5] (setting [8]), 91% (active) and 99% (active); in test [5] (at 50.0 µM) it was 99.2% (active) and 99% (active); in test [6] (setting [7]), 13% (inactive) and 2% (inactive); in test [6] (setting [8]), 99% (active); in test [6] (at 50.0 µM) it was 99.2% (active) and 99% (active).

Take `O=Cc1cc([N+](=O)[O-])cc(CCl)c1O`: the growth inhibition was -119% (inactive) in test [1] (setting [7]); 26% (inactive) in test [1] (setting [8]); 20.7% (inactive) in test [1] (at 50.0 µM); -52% (inactive) in test [2] (setting [7]); -31% (inactive) in test [2] (setting [8]); 13.2% (inactive) in test [2] (at 50.0 µM). Moreover, the growth inhibition in test [3] (setting [7]) is -59% (inactive); in test [3] (setting [8]), -8% (inactive); in test [3] (at 50.0 µM), 15.2% (inactive); in test [4] (setting [7]), -58% (inactive); in test [4] (setting [8]), -17% (inactive); in test [4] (at 50.0 µM) it was 20.1% (inactive). The growth inhibition in test [5] (setting [7]) was -71% (inactive); in test [5] (setting [8]), -32% (inactive); in test [5] (at 50.0 µM) it was -6.45% (inactive); in test [6] (setting [7]) it was -123% (inactive); in test [6] (setting [8]), -28% (inactive); in test [6] (at 50.0 µM), 27.9% (inactive).

As for `CN1C(c2ccccc2)CC(=NO)CC1c1ccccc1` (stereo unspecified), the growth inhibition is 18% (inactive) in test [1] (setting [7]); 58% (inactive) in test [1] (setting [8]); 24.6% (inactive) and 93.9% (active) in test [1] (at 50.0 µM); 1% (inactive) in test [2] (setting [7]); 45% (inactive) in test [2] (setting [8]); 6.35% (inactive) and 27.3% (inactive) in test [2] (at 50.0 µM). The growth inhibition in test [3] (setting [7]) was 6% (inactive); in test [3] (setting [8]), 58% (inactive); in test [3] (at 50.0 µM), 3.9% (inactive) and 82.2% (active); in test [4] (setting [7]), -12% (inactive); in test [4] (setting [8]), 20% (inactive); in test [4] (at 50.0 µM), 5.8% (inactive) and 32.3% (inactive). Besides, the growth inhibition in test [5] (setting [7]) was 7% (inactive); in test [5] (setting [8]) it was 23% (inactive); in test [5] (at 50.0 µM) it was -7.15% (inactive) and 62% (inactive); in test [6] (setting [7]), -1% (inactive); in test [6] (setting [8]) it was 41% (inactive); in test [6] (at 50.0 µM), 30.4% (inactive) and 85.2% (active).

Consider `Cc1nnc(S(=O)(=O)c2ccc(N=Nc3c(N)nc(N)nc3N)cc2)s1`, for which the growth inhibition was 6% (inactive) in test [1] (setting [7]); 20% (inactive) in test [1] (setting [8]); -5.45% (inactive) in test [1] (at 50.0 µM); 8% (inactive) in test [2] (setting [7]); -5% (inactive) in test [2] (setting [8]); -13.2% (inactive) in test [2] (at 50.0 µM). Further, the growth inhibition is -8% (inactive) in test [3] (setting [7]); -9% (inactive) in test [3] (setting [8]); -9.15% (inactive) in test [3] (at 50.0 µM); 9% (inactive) in test [4] (setting [7]); 4% (inactive) in test [4] (setting [8]); 68.4% (inactive) in test [4] (at 50.0 µM). Also, the growth inhibition in test [5] (setting [7]) was -1% (inactive); in test [5] (setting [8]) it was 7% (inactive); in test [5] (at 50.0 µM), -23.5% (inactive); in test [6] (setting [7]) it was 11% (inactive); in test [6] (setting [8]), 7% (inactive); in test [6] (at 50.0 µM), 6.4% (inactive).

Turning to `CCOC(=O)c1ccc(NCc2ccc3ccccc3n2)cc1`, the growth inhibition in test [1] (setting [7]) is -3% (inactive); in test [1] (setting [8]) it was 15% (inactive); in test [1] (at 50.0 µM) it was 71.6% (active); in test [2] (setting [7]) it was -11% (inactive); in test [2] (setting [8]) it was 14% (inactive); in test [2] (at 50.0 µM) it was 51.5% (inactive). Besides, the growth inhibition in test [3] (setting [7]) was -28% (inactive); in test [3] (setting [8]) it was 44% (inactive); in test [3] (at 50.0 µM), 79.4% (active); in test [4] (setting [7]), -6% (inactive); in test [4] (setting [8]), 4% (inactive); in test [4] (at 50.0 µM), 19.1% (inactive). Also, the growth inhibition is 11% (inactive) in test [5] (setting [7]); 55% (inactive) in test [5] (setting [8]); -11.1% (inactive) in test [5] (at 50.0 µM); -2% (inactive) in test [6] (setting [7]); 57% (inactive) in test [6] (setting [8]); 74.3% (active) in test [6] (at 50.0 µM).
